This passage reports inhibition results from ChEMBL document CHEMBL3433997, “St. Jude Leishmania screening dataset” (2016).

The inhibition is the relative decrease from the control value, in per cent.

The target in the first assay is Solute carrier family 2, facilitated glucose transporter member 1 (Homo sapiens) (UniProt P11166). Briefly: ST_JUDE_LEISH: Cytotoxicity at 2uM final concentration against transgenic Leishmania Mexicana promastigotes LmGLUT1 that are glucose transport deficient and complemented with the human glucose transporter GLUT1. Activity is measured by DNA content using SYBR green in vitro. Format: functional.
Solute carrier family 2, facilitated glucose transporter member 1 (Homo sapiens), sequence (P11166 whole entry): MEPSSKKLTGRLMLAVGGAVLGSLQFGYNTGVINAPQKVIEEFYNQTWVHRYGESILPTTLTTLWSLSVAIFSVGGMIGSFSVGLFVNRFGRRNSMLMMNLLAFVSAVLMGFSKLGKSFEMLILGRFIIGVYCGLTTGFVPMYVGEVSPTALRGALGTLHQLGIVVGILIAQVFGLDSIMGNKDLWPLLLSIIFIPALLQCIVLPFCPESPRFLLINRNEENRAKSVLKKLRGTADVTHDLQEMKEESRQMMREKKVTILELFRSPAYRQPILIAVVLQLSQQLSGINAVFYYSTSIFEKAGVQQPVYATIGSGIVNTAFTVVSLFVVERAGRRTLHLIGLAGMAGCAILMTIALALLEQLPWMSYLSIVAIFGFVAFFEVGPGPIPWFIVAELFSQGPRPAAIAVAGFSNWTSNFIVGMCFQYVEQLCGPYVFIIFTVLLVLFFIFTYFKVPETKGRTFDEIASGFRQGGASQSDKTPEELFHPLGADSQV
Turning to `Cc1c(C)n(C2CCCCC2)c2ncnc(OC3CCN(CC(=O)N4CCCC4)CC3)c12`, the inhibition worked out at 1.06%.

As to `CC(C)c1ccc(NC(=O)NCC2CCCN(CCCCCNC(=O)/C=C/c3ccc(Cl)c(Cl)c3)C2)cc1` (stereo not given), the inhibition is 2.73%.

With `COc1ccc(C(=O)C2CC2CN(C)CCC(O)c2ccc(Cl)c(Cl)c2)cc1` (stereo not given), the inhibition amounted to 1.1%.

For the compound `CCCNc1nc(Nc2ccccc2C)nc2ccccc12`, the inhibition came out at 38.1%.

Regarding `CCOc1ccc2c(c1)N(C(=O)C=Cc1ccccc1)C(C)(C)c1ssc(=S)c1-2`, the inhibition was determined as 0.5%.

`Cc1cc(C2CCN(CCCCNC(=O)c3ccc(-c4ccc(C(F)(F)F)cc4)cc3)CC2)c(C)cc1OCC(N)=O`: the inhibition was found to be 0.54%.

`Cc1cc(OCCCN2CCC(NS(=O)(=O)c3ccc(Cl)c(Cl)c3)CC2)c2ccccc2n1`: the inhibition is 4.28%.

Take `CCCCCOc1ccc(C=NNc2nc(O)cc(-c3ccccc3)n2)cc1`: the inhibition stood at 2.62%.

As to `N=C(/N=C(/NCCCCCCN/C(=N\C(=N)Nc1ccc(Cl)cc1)N1CCOCC1)N1CCOCC1)Nc1ccc(Cl)cc1`, the inhibition is 10.5%.

For the compound `O=C(Nc1ccccc1)Nc1cccc(-c2ccc(-c3nc4cc(C(F)(F)F)ccc4[nH]3)cc2)c1`, the inhibition was 4.43%.

As for `COc1cc(F)c2ncc(Cl)c(CCN3CCC(NCc4ccc5c(n4)NC(=O)CS5)CC3)c2c1`, the inhibition is 8.34%.

Consider `CCN(CC)CCNc1ccc(Nc2ccnc3cc4ccccc4cc23)cc1`, for which the inhibition stood at 0.35%.

As to `CS(=O)(=O)c1ccc2[nH]c(-c3cc(-c4ccc(OCCN5CCOCC5)cc4)cnc3N)nc2c1`, the inhibition was 6.63%.

On to `CC(C)CNCc1cccc(-c2cccc(CNCCCN3CCN(C)CC3)c2)c1`, for which the inhibition was 2.03%.

Regarding `COc1ccc(CNC2CCN(C)CC2)cc1-c1ccc(S(=O)(=O)NC2CCC2)cc1`, the inhibition is 2.91%.

Take `N#CCCN1CCN(Cc2cccc(-c3ccc(-c4nc5cc(F)ccc5[nH]4)cc3)c2)CC1`: the inhibition stood at 4.34%.

Turning to `Cc1ccc(CNC(=O)[C@H](CC(C)C)Nc2cc(C)nc(NCc3ccccc3C)n2)cc1`, the inhibition was 4.3%.

Regarding `CCCCCCCN1CC[C@@H](CCCc2ccnc3ccc(OCCCCNC(N)=O)cc23)[C@@H](CC)C1`, the inhibition was 2.24%.

With `COc1ccc(Cl)cc1S(=O)(=O)Nc1cccc(CCN2CCC(N3CCCCC3)CC2)c1`, the inhibition amounted to 2.48%.

As for `Cc1cc(C(=O)CN2C(=O)NC3(CCOc4ccccc43)C2=O)c(C)n1Cc1ccco1` (stereo not given), the inhibition came out at 5.85%.

With `CN1CCN(C(C(=O)NCc2cc(Cl)cc(Cl)c2)c2ccccc2-c2ccsc2)CC1` (stereo not given), the inhibition stood at 4.67%.

Consider `CN(C)CC1CCCN1Cc1ccccc1-c1cnn(C)c(=O)c1Oc1cccc(C#N)c1` (stereo not given), for which the inhibition was determined as 1.03%.

For `COc1ccc(CN(C)CCCCc2ccc(NC(=O)COc3cccc4sc5ccccc5c(=O)c34)cc2)cc1OC`, the inhibition came to 1.62%.

With `O=S(=O)(NCCN1CCCC1)c1ccc(-c2ccc(CNCc3ccccc3)cc2)s1`, the inhibition was 4.55%.

Regarding `O=C(c1ccccc1NN=C1C(=O)N(c2ccccc2)N=C1c1ccccc1)N1CCOCC1`, the inhibition is -1.67%.

Turning to `CCCCCCNC(=O)C1Cc2c([nH]c3ccc(Br)cc23)C2(CCN(CCc3ccccc3)CC2)N1` (stereo not given), the inhibition came out at 13.8%.

As to `COc1ccc2nc3cc(Cl)ccc3c(NCCCCCCNc3c4ccc(Cl)cc4nc4ccc(OC)cc34)c2c1`, the inhibition is 10.3%.

As for `CCc1ccc(N2C(=O)C3C(Cc4ccc(OC(C)(C)C)cc4)NC4(C(=O)N(Cc5ccccc5)c5ccc(F)cc54)C3C2=O)cc1` (stereo not given), the inhibition amounted to 0.6%.

As to `Cc1cccc(C(=O)Nc2ccnc(N3CCC(N(C)Cc4ccc(C#N)cc4)CC3)c2)c1`, the inhibition stood at 3.54%.

On to `COc1cc2c(cc1OCCN1CCC(N3CCCCC3)CC1)N(C(=O)/C=C/c1ccccc1Cl)CC2`, for which the inhibition worked out at 0.24%.

For the compound `O=C(Nc1cccc(-c2cccc(CN3CCCC3)c2)c1)c1ccc(Cl)cc1`, the inhibition came to 1.55%.

In the case of `O=C(NCc1ccccc1)NC(CCCN1CCC(Oc2cccc(Cl)c2)CC1)c1ccc(Cl)c(Cl)c1` (stereo not given), the inhibition was determined as 2.71%.

As for `CC1CCNc2ccc(Cc3cnc(N)nc3N)cc21` (stereo not given), the inhibition came out at 2.12%.

On to `O=C(/C=C/c1ccc(Cl)c(Cl)c1)NCCCN1CCC(c2c[nH]c3ccccc23)CC1`, for which the inhibition turned out to be 6.28%.

As to `COc1ccc(CN2CCC(CNCCc3ccccc3Oc3ccccc3)CC2)cc1`, the inhibition was -1.06%.

Consider `Cc1sc(CNCCCNc2cc(=O)c3ccccc3[nH]2)c(I)c1C`, for which the inhibition was found to be 3.11%.

`c1ccc(-c2cc(NCCCCCCCCNc3cc(-c4ccccc4)nc4ccccc34)c3ccccc3n2)cc1`: the inhibition turned out to be 105%.

In the case of `O=C(/C=C/c1ccc(Cl)c(Cl)c1)NCCCCCN1CCN(C(=O)Nc2cccc(F)c2)CC1`, the inhibition came to 3.99%.

For `CC(C)C1=CC(=NOS(=O)(=O)c2ccccc2)C=C(C(C)C)C1=O`, the inhibition was 0.62%.

`Cc1cccc(CN2CCN(c3ncc(C(=O)NC4CC4)cc3Cl)CC2)c1`: the inhibition is 4.67%.

The target in another assay is Hexose transporter 1 (Plasmodium falciparum) (UniProt O97467). The assay can be described thus: ST_JUDE_LEISH: Cytotoxicity at 2uM final concentration against transgenic Leishmania Mexicana promastigotes LmPfHT that are glucose transport deficient and complemented with the Plasmodium falciparum hexose transporter. Activity is measured by DNA content using SYBR green in vitro. Format: functional.
Consider `Cc1c(C)n(C2CCCCC2)c2ncnc(OC3CCN(CC(=O)N4CCCC4)CC3)c12`, for which the inhibition amounted to 3.02%.

As to `CC(C)c1ccc(NC(=O)NCC2CCCN(CCCCCNC(=O)/C=C/c3ccc(Cl)c(Cl)c3)C2)cc1` (stereo not given), the inhibition is 1.74%.

Consider `COc1ccc(C(=O)C2CC2CN(C)CCC(O)c2ccc(Cl)c(Cl)c2)cc1` (stereo not given), for which the inhibition was 1.11%.

For `CCCNc1nc(Nc2ccccc2C)nc2ccccc12`, the inhibition was found to be 33.5%.

With `CCOc1ccc2c(c1)N(C(=O)C=Cc1ccccc1)C(C)(C)c1ssc(=S)c1-2`, the inhibition came to 0.43%.

As to `Cc1cc(C2CCN(CCCCNC(=O)c3ccc(-c4ccc(C(F)(F)F)cc4)cc3)CC2)c(C)cc1OCC(N)=O`, the inhibition stood at 1.14%.

Take `Cc1cc(OCCCN2CCC(NS(=O)(=O)c3ccc(Cl)c(Cl)c3)CC2)c2ccccc2n1`: the inhibition turned out to be 4.69%.

Turning to `CCCCCOc1ccc(C=NNc2nc(O)cc(-c3ccccc3)n2)cc1`, the inhibition was 2.5%.

On to `N=C(/N=C(/NCCCCCCN/C(=N\C(=N)Nc1ccc(Cl)cc1)N1CCOCC1)N1CCOCC1)Nc1ccc(Cl)cc1`, for which the inhibition was determined as 9.54%.

In the case of `O=C(Nc1ccccc1)Nc1cccc(-c2ccc(-c3nc4cc(C(F)(F)F)ccc4[nH]3)cc2)c1`, the inhibition amounted to 4.53%.

For the compound `COc1cc(F)c2ncc(Cl)c(CCN3CCC(NCc4ccc5c(n4)NC(=O)CS5)CC3)c2c1`, the inhibition came out at 8.44%.

With `CCN(CC)CCNc1ccc(Nc2ccnc3cc4ccccc4cc23)cc1`, the inhibition is -0.38%.

On to `CS(=O)(=O)c1ccc2[nH]c(-c3cc(-c4ccc(OCCN5CCOCC5)cc4)cnc3N)nc2c1`, for which the inhibition stood at 6.02%.

Turning to `CC(C)CNCc1cccc(-c2cccc(CNCCCN3CCN(C)CC3)c2)c1`, the inhibition worked out at 0.17%.

For the compound `COc1ccc(CNC2CCN(C)CC2)cc1-c1ccc(S(=O)(=O)NC2CCC2)cc1`, the inhibition stood at 2.71%.

Regarding `N#CCCN1CCN(Cc2cccc(-c3ccc(-c4nc5cc(F)ccc5[nH]4)cc3)c2)CC1`, the inhibition was 0.68%.

Consider `Cc1ccc(CNC(=O)[C@H](CC(C)C)Nc2cc(C)nc(NCc3ccccc3C)n2)cc1`, for which the inhibition came out at 4.62%.

Regarding `CCCCCCCN1CC[C@@H](CCCc2ccnc3ccc(OCCCCNC(N)=O)cc23)[C@@H](CC)C1`, the inhibition was determined as 4.54%.

For `COc1ccc(Cl)cc1S(=O)(=O)Nc1cccc(CCN2CCC(N3CCCCC3)CC2)c1`, the inhibition amounted to 4.55%.

With `Cc1cc(C(=O)CN2C(=O)NC3(CCOc4ccccc43)C2=O)c(C)n1Cc1ccco1` (stereo not given), the inhibition came out at 4.77%.

Consider `CN1CCN(C(C(=O)NCc2cc(Cl)cc(Cl)c2)c2ccccc2-c2ccsc2)CC1` (stereo not given), for which the inhibition was 5.51%.

On to `CN(C)CC1CCCN1Cc1ccccc1-c1cnn(C)c(=O)c1Oc1cccc(C#N)c1` (stereo not given), for which the inhibition came out at 1.03%.

In the case of `COc1ccc(CN(C)CCCCc2ccc(NC(=O)COc3cccc4sc5ccccc5c(=O)c34)cc2)cc1OC`, the inhibition is -3.06%.

Take `O=S(=O)(NCCN1CCCC1)c1ccc(-c2ccc(CNCc3ccccc3)cc2)s1`: the inhibition stood at 3.35%.

`O=C(c1ccccc1NN=C1C(=O)N(c2ccccc2)N=C1c1ccccc1)N1CCOCC1`: the inhibition was determined as 1.67%.

Regarding `CCCCCCNC(=O)C1Cc2c([nH]c3ccc(Br)cc23)C2(CCN(CCc3ccccc3)CC2)N1` (stereo not given), the inhibition stood at 10.8%.

On to `COc1ccc2nc3cc(Cl)ccc3c(NCCCCCCNc3c4ccc(Cl)cc4nc4ccc(OC)cc34)c2c1`, for which the inhibition came out at 11.2%.

With `CCc1ccc(N2C(=O)C3C(Cc4ccc(OC(C)(C)C)cc4)NC4(C(=O)N(Cc5ccccc5)c5ccc(F)cc54)C3C2=O)cc1` (stereo not given), the inhibition was -0.02%.

`Cc1cccc(C(=O)Nc2ccnc(N3CCC(N(C)Cc4ccc(C#N)cc4)CC3)c2)c1`: the inhibition was 2.52%.

Turning to `COc1cc2c(cc1OCCN1CCC(N3CCCCC3)CC1)N(C(=O)/C=C/c1ccccc1Cl)CC2`, the inhibition worked out at 1.79%.

Consider `O=C(Nc1cccc(-c2cccc(CN3CCCC3)c2)c1)c1ccc(Cl)cc1`, for which the inhibition was 1.32%.

On to `O=C(NCc1ccccc1)NC(CCCN1CCC(Oc2cccc(Cl)c2)CC1)c1ccc(Cl)c(Cl)c1` (stereo not given), for which the inhibition was -0.32%.

Turning to `CC1CCNc2ccc(Cc3cnc(N)nc3N)cc21` (stereo not given), the inhibition was 1.47%.

Regarding `O=C(/C=C/c1ccc(Cl)c(Cl)c1)NCCCN1CCC(c2c[nH]c3ccccc23)CC1`, the inhibition was found to be 5.12%.

Consider `COc1ccc(CN2CCC(CNCCc3ccccc3Oc3ccccc3)CC2)cc1`, for which the inhibition is -1.31%.

Consider `Cc1sc(CNCCCNc2cc(=O)c3ccccc3[nH]2)c(I)c1C`, for which the inhibition amounted to 2.66%.

Turning to `c1ccc(-c2cc(NCCCCCCCCNc3cc(-c4ccccc4)nc4ccccc34)c3ccccc3n2)cc1`, the inhibition was found to be 104%.

In the case of `O=C(/C=C/c1ccc(Cl)c(Cl)c1)NCCCCCN1CCN(C(=O)Nc2cccc(F)c2)CC1`, the inhibition was found to be 2.95%.

As to `CC(C)C1=CC(=NOS(=O)(=O)c2ccccc2)C=C(C(C)C)C1=O`, the inhibition was 4.11%.

As for `Cc1cccc(CN2CCN(c3ncc(C(=O)NC4CC4)cc3Cl)CC2)c1`, the inhibition is 2.14%.
